This is a sample that favours compounds with a hit; in the whole collection about 3.8% have one here.
TrxR1 substrate = rat thioredoxin reductase 1 substrate activity; O89049; purified TrxR1 substrate turnover, NADPH consumption readout; Potency, µM (doses to about 114 µM); 0.01% of 390,000 active; note: nearly all actives have a fitted effect of over 50% in size
Target sequence (O89049 whole entry, looked up): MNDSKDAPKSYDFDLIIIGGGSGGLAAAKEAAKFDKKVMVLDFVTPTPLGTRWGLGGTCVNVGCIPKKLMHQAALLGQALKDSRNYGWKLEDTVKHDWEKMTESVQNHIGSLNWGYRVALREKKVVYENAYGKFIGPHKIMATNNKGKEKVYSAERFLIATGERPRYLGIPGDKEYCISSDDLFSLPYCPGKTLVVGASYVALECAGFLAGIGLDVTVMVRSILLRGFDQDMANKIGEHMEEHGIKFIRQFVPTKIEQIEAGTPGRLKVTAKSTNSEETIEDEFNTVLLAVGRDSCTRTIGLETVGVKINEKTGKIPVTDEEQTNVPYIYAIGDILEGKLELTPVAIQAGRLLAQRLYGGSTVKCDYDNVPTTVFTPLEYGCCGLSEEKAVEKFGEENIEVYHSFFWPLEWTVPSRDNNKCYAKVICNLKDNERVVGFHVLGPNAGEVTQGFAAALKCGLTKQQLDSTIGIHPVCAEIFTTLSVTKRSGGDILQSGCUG
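Rat TrxR1, dispensed at 90 nM, was prereduced with 400 uM NADPH (final) for 5 min at ~22 deg C, then incubated with compound 15 min before 400 uM selenite. A first-read NADPH fluorescence drop versus no-compound background flagged substrates.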
rTrxR1 inhibitor = blocks rat thioredoxin reductase 1 | recombinant rTrxR1, NADPH fluorescence consumption, selenite substrate | 1% of 390,000 active | Potency, µM (titrated, usually from 114 µM), most hits filed as inhibitors | O89049; note: nearly all actives have a fitted effect of over 65% in size
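Rat TrxR1 (90 nM in the dispensed reagent) was pre-reduced with 400 uM NADPH for 5 min at room temperature, then incubated with compound for 15 min. After 400 uM selenite was added, NADPH fluorescence (Ex 340/Em 450 nm) was followed for 8 min.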
GLS inhibitor = glutaminase GLS (human) inhibition. GLS enzymatic activity, qHTS titration. Potency, µM (top dose mostly 45.5 µM), usual class: inhibitors. 0.21% of 410,000 active. AID 624170
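Human kidney-isoform GLS in 45 mM KH2PO4 pH 8.2, 0.02% Tween-20, with compound, started with 1mM L-Glutamine (added stock). Glutamate oxidase/HRP/Amplex red coupled fluorescence read at start and after 30 min at RT.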
VDR inh = blocks the human vitamin D receptor. P11473. VDR-SRC2-3 peptide fluorescence polarization, 2 h. Potency, µM, hits mostly inhibitors. 0.93% of 400,000 active
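Measured by FP: displacement of SRC2-3 coactivator peptide from VDR by library compounds, following a two-hour ambient incubation.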
GCN5L2 inh = inhibitors of human GCN5L2 histone acetyltransferase | 0.21% of 390,000 active | GCN5L2 HAT assay, ThioGlo1 CoA-SH fluorescence | AID 504327 | Potency, µM (highest dose often 58.9 µM), actives largely listed as inhibitors | Q92830
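Fluorescence readout, Ex340nm/Em540nm: ThioGlo1 (50uM final) reacts with free CoA thiol released as 20nM GCN5L2 acetylates H3(1-25) peptide (75uM) using acetyl-CoA (70uM). Compound and enzyme sat 15 min beforehand; 20 min room-temperature reaction.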
Sfp PPTase inh = inhibitors of Bacillus subtilis Sfp phosphopantetheinyl transferase; Q9F4F7; Biochemical Sfp PPTase activity, qHTS; Potency, µM, usual class: inhibitors; 3.5% of 310,000 active;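 note: the enzyme is Sfp with the accession as filed and its product quenches rhodamine fluorescence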
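Step 1, compound plus 15 nM Sfp-PPTase, 15 min, room temperature. Step 2, add rhodamine-CoA (5 uM) and BHQ-2-YbbR (12.5 uM). Step 3, read 525/598 nm fluorescence at 0 and 30 min.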
Hits are given with their value; n = inactive; u = inconclusive; x = no result given; [ ] = dose if it differs, or a comment. Calls come from the whole dose curve; as a rule, active = well fitted curve in the direction sought with a large enough effect; inconclusive = small, poorly fitted or top-dose-only effect, or another doubt; inactive = no such curve, though single readings can be large; an effect the other way counts as inactive or inconclusive.

SMILES	TrxR1 substrate	rTrxR1 inhibitor	GLS inhibitor	VDR inh	GCN5L2 inh	Sfp PPTase inh
COc1cc2c(=O)n(Cc3ccco3)c(=O)n(CC(=O)c3ccc(Br)cc3)c2cc1OC	n	n	n	n	n	n
CC(C)NC(=O)c1cc(-c2ccc3c(c2)OCO3)on1	n	n	n	n	n	n
COc1ccc2nc(NC(=O)c3cccs3)sc2c1	n[11.4 µM]	n[11.4 µM]	n	n	n	n
CCOC(=O)c1[nH]c2cc(OC)c(OC)cc2c1N	n	n	n	n	n	45µM
Cc1oc(-c2ccccc2F)nc1CS(=O)CC(=O)NC(C)C (configuration not stated)	n	40µM	n	n	n	x
O=C1/C(=C/c2ccncc2)SC(=S)N1C1CCS(=O)(=O)C1 (configuration not stated)	n	u	n	n	u	50.1µM
NC(=S)N/N=C1\c2ccccc2-c2c(C(=O)O)cccc21	n	n	n	n	n	79µM
COc1ccc(N=Cc2c(O)cc(C)oc2=O)cc1	n	n	n	n	u	n
COc1ccc(/C=C(\C#N)c2nc3ccc(C)cc3[nH]2)cc1Oc1ccc(C(F)(F)F)cc1[N+](=O)[O-]	n	n	n	n	2.8µM	n
O=C(O)/C=C/C(=O)Nc1ccc(NC(=O)c2ccccc2)c(Cl)c1	n	n	n	n	n	56.2µM
O=C(COC(=O)c1cc([N+](=O)[O-])ccc1Cl)NC1CCCC1	n	u	n	n	n	n
COc1ccc(C(C#N)N2N=C(C)CC2(C)C)cc1OC (configuration not stated)	n	40µM	n	n	n	n
O=C(O)c1cc(=O)c2ccccc2[nH]1	n	n	n	n	n	n
CCOC(=O)CSC1=C(C#N)C(=O)NC2(CCCCC2)S1	n	n	n	79µM	u	50µM
Cc1ccc(Oc2nnc(-c3ccccc3)cc2C#N)cc1	n	n	n	n	n	n
CCCOc1ccc(NC(=O)CC2C(=O)N(c3ccc(OCC)cc3)C(=S)N2C2CC2)cc1 (configuration not stated)	n	n	n	n	n	n
O=C(O)CCN1C(=O)/C(=C2\C(=O)N(Cc3ccc(F)cc3)c3ccccc32)SC1=S	n	n	n	u	u	n
NC1=NC(=O)/C(=C\c2ccc(-c3ccc(Cl)cc3)o2)S1	n	n	n	n	n	n
CCn1c(=O)c(=O)n(CC)c2cc(N3CCCCC3)c(NC(=O)c3ccc(OC)c(OC)c3)cc21	n	n	n	n	n	x
COc1cc(NC(=S)Nc2ccc(Br)cc2Cl)c(OC)cc1Cl	n	u	n	n	n	50.1µM
O=C(NNC1CC(=O)N(c2cccc(Cl)c2)C1=O)c1cccs1 (configuration not stated)	n	n	u	n	n	n
CCOC(=O)c1c(-c2ccc(C)o2)csc1NC(=S)NC(=O)c1ccc(F)cc1	n	u	n	n	n	n
CCCCN(C(=O)CN1CC(C)OC(C)C1)c1c(N)n(CC(C)C)c(=O)[nH]c1=O (configuration not stated)	n	n	n	n	n	n
O=C(NNc1nc2cc3c(cc2s1)OCO3)c1ccccc1	n	n	n	n	n	u
COCCN(CCOC)S(=O)(=O)c1ccc(C(=O)Nc2nnc(C)o2)cc1	n	n	n	n	n	89.1µM
SMILES	TrxR1 substrate	rTrxR1 inhibitor	GLS inhibitor	VDR inh	GCN5L2 inh	Sfp PPTase inh
CN(C)Cc1ccccc1-c1cc(N(C)Cc2ccco2)ncn1	x	x	x	n	n	n
Cc1ccccc1C1=C/C(=C(\SS/C(C(=O)c2ccc(OCC(=O)O)c(Cl)c2Cl)=C2\C=C(c3ccccc3C)SS2)C(=O)c2ccc(OCC(=O)O)c(Cl)c2Cl)SS1	n	u	u	40µM	x	x
Cc1cc(NC(=O)CN2CCN(C/C=C/c3ccccc3)CC2)c([N+](=O)[O-])cc1C	n	n	n	n	n	n
Cc1ccc(NC(=O)c2ccc3ncsc3c2)cc1S(=O)(=O)N(C)C	x	x	x	x	n	56µM
NC(=O)c1sc2nc3c(cc2c1N)CCCCCC3	n	n[11.4 µM]	n	n	n	31.6µM
COc1ccc(/C(O)=C2/C(=O)C(=O)N(CCN(C)C)C2c2ccccn2)cc1OC (configuration not stated)	n	n	n	n	n	u
Cc1ccc(-n2nc3c(c2NC(=O)C(C)(C)C)CSC3)c(C)c1	n	n	n	n	n	71µM
N#Cc1c(-c2ccco2)cc(-c2ccc(F)cc2)nc1N	n	u	n	n	n	28.2µM
CC(C)(Oc1ccc(Cl)cc1)C(=O)Nc1cccc(-c2cn3cccnc3n2)c1	n	n	n	n	n	x
CC(C)(C)C(=O)/C(=C/c1ccncc1)n1cncn1	n	17.8µM	n	u	n	35.5µM
Oc1ccc(/C=N/N2CCCCC2)c(O)c1O	n	n	n	u	n	7.9µM
Cc1csc(/C(=N/OC(=O)c2ccco2)C(N)=O)n1	n	11.2µM	n	n	n	u
COC(=O)C1(Cc2ccc(O)c(CC3OC3(C)C)c2)OC(=O)C(O)=C1c1ccc(O)cc1 (configuration not stated)	n	n	n	n	n	79.4µM
O=C(COC(=O)c1cc(S(=O)(=O)N2CCOCC2)ccc1F)Nc1cc([N+](=O)[O-])ccc1F	n	n	n	n	n	x
COC(=O)c1cccc(C(=O)N2CCCC(C(=O)c3cc(F)ccc3F)C2)c1 (configuration not stated)	n	n	n	n	n	n
Clc1ccccc1-c1nc(Nc2ccncc2)c2ccccc2n1	x	x	x	35µM	n	n
COC(=O)c1ccc(CSc2nc3ccc(Cl)cc3[nH]2)o1	n	n	n	n	n	n
Brc1cc(Br)c2ncnc(N3CCCCC3)c2c1	n	n	n	n	n	n
CC12CCC(=O)N1C(C(=O)N1CCN(c3ccccc3)CC1)CS2 (configuration not stated)	n	n	n	n	n	x
Cc1ccc(C2CC(=O)N3CN(Cc4ccco4)CSC3=C2C#N)cc1 (configuration not stated)	n	u	n	u	n	2.2µM
CC1CCCCN1CC(=O)NC(c1ccccc1)c1ccccc1 (configuration not stated)	n	n	n	n	n	79.4µM
Cc1cccc(C)c1NC(=O)C(=O)NCCc1c[nH]c2ccccc12	n	n	n	n	n	n

Assay outcomes deposited in PubChem BioAssay by National Center for Advancing Translational Sciences (NCATS).
